Where “and” joins values, the source holds several entries; their conditions need not be identical. Equal entries are not always repeated. About 83,000 compounds went through this panel and 20% of them were active in at least one assay; those are over-represented in the sample as a whole.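 Negative percent growth values reflect cell death: -40 means 40% of the cells present at the start died, and -100 means all died.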 Calls of active or inactive are those of the source. Rule for the calls: active = growth percent below 10; inactive = the rest.
Each compound was assayed on MDA-MB-468 breast (assay: NCI-60 one-dose screen, 48 h (100 = growth as untreated, 0 = no growth, -100 = all killed)). Conditions: 10 µM unless noted.
In the case of `CCOC(=O)c1ccc2c(c1)nc(-c1ccccc1)n2C1CCCCC1`, the growth is reported as 118% (inactive). In the case of `OCCOSCCO`, the growth is reported as 98.2% (inactive). For `CCN(CC)CCSc1c2ccc(Cl)cc2nc2ccc(OC)cc12`, the growth was -17.5% (active). In the case of `Cn1c(=O)c2c(nc(NC3=NS(=O)(=O)c4ccccc43)n2Cc2ccccc2)n(C)c1=O`, the growth is reported as 103% (inactive). In the case of `O=C1/C(=C\c2ccc(F)cc2)CN(C(=O)c2ccccc2)C/C1=C\c1ccc(F)cc1`, the growth is reported as 5.47% (active). In the case of `O=C(N/N=C\c1ccc(Cl)cc1Cl)c1ccncc1`, the growth is reported as 110% (inactive). For `O=S(=O)(O)c1ccc(F)cc1`, the growth was 122% (inactive). In the case of `C/C(=C(/c1ccc(Cl)cc1)c1ccc(OCCN2CCCCC2)cc1)c1ccccc1`, the growth is reported as 90.6% (inactive). With `CS(=O)(=O)c1ccc(C(=O)Nc2ccc(Cl)c(-c3ccccn3)c2)c(Cl)c1` the growth was 3.59% (active). For `O=C1c2ccccc2-c2c1c1cccnc1c(=O)n2C[C@H](O)CO`, the growth was 88.4% (inactive). With `N#C/C(=C\c1ccc(Br)cc1)n1nnc2cccc(F)c21` the growth was -0.554% (active). With `Oc1[nH]c2ccc(Cl)cc2c1N=Nc1nc(N=Nc2c(O)[nH]c3ccc(Cl)cc23)nc(N2CCOCC2)n1` the growth was 23.6% (inactive). `C=C1C(=O)O[C@H]2[C@H]1CC/C(COC(=O)NC1CCC(O)CC1)=C\CC[C@@]1(C)O[C@@H]21` (some centres undefined) was tested, and the growth was 37% (inactive) and 31.7% (inactive). For `O=C(CSc1nc2c(n1Nc1ccccc1)-c1ccccc1SC2)Nc1nccs1`, the growth was 104% (inactive). In the case of `Cc1nc2c3c(ncn2n1)Oc1c(c(=O)[nH]c2ccccc12)C3c1ccc(Cl)cc1` (centres undefined), the growth is reported as 109% (inactive). With `CCCCCCCCCCCCCCCCS(=O)(=O)Nc1cc(C(=O)NN)cc(C(=O)NN)c1` the growth was 45.2% (inactive). In the case of `O=C1NN(C(=O)c2ccc(Cl)cc2)C(c2ccccc2)=N/C1=C\c1cn(-c2ccccc2)nc1-c1ccccc1`, the growth is reported as 81.9% (inactive). `COc1ccc(C(=O)CC#N)cc1` was tested, and the growth was 103% (inactive). For `COc1ccc(/C=C(/C(=O)N2CCCC2)c2cc(OC)c(OC)c(OC)c2)cc1`, the growth was 11.6% (inactive). In the case of `S=C1SCC(c2ccccc2)S1` (centres undefined), the growth is reported as 99.6% (inactive). With `O=C(Nc1ccccc1)Oc1ccccc1-c1ccccc1` the growth was 101% (inactive). In the case of `C=C[C@@H]1C[C@H](O)Cc2cc(F)ccc2N1`, the growth is reported as 88.7% (inactive). With `COc1ccc2c(c1)C(c1cc(OC)c3c(c1)OCO3)C1=C(COC1=O)N2` (centres undefined) the growth was -14.4% (active). In the case of `CC[C@H](C)C(=O)O[C@H]1CCC=C2C=C[C@H](C)[C@H](CC[C@@H]3CC=CC(=O)O3)[C@H]21`, the growth is reported as 85% (inactive). With `CN1CCC(CNc2cc(C3(C(=O)Nc4cc(C(=O)Nc5ccc(Cl)c(C(F)(F)F)c5)ccc4F)CC3)ncn2)CC1` the growth was -7.58% (active). With `COc1c(N)c2c(c([N+](=O)[O-])c1OC)C(=O)OC2` the growth was 107% (inactive). In the case of `N#Cc1c(N)n2c(nc1=Nc1ccc([N+](=O)[O-])cc1)sc1cc(Cl)ccc12`, the growth is reported as 79.5% (inactive). For `COC(=O)Nc1ccc(-c2nc(-c3cccc(O)c3)c(-c3ccnc(Br)c3)[nH]2)cc1`, the growth was 25.6% (inactive). In the case of `CN1CCN(c2ccc(/C=N/Nc3nc4ccccc4c(=O)n3-c3ccccc3)cc2)CC1`, the growth is reported as 90.8% (inactive). In the case of `COc1ccc(/C(=C\c2ccc3c(c2)OCO3)C(=O)Nc2nc3ccc(F)cc3s2)cc1OC`, the growth is reported as 115% (inactive). For `COc1cccc(-c2nn(-c3ccccc3)cc2-c2ccnc(NCCCNS(=O)(=O)c3cccc(F)c3)c2)c1`, the growth was -10.1% (active). For `COc1ccc(/C=C/C(=O)c2nnn(-c3ccc(Br)cc3)c2C)cc1OC`, the growth was 46.9% (inactive). With `CC(C)n1c(NCCc2ccc(O)c(O)c2)nc2c1c(=O)n(C)c(=O)n2C` the growth was 73.8% (inactive). `CN1CCN(Cc2ccc(C(=O)Nc3cncc(C#Cc4cnc5cccnn45)c3)cc2C(F)(F)F)CC1` was tested, and the growth was 61.1% (inactive). For `Nc1nc(-c2cccnc2)nc2c1sc(=S)n2-c1ccccc1`, the growth was 103% (inactive). `Cc1cccc(NC(=O)CSc2nc3ccc([N+](=O)[O-])cc3[nH]2)c1` was tested, and the growth was 48.6% (inactive). `O=c1[nH]c([C@@H]2CCCN2)nc2c1oc1ccc(Cl)cc12` was tested, and the growth was 33.6% (inactive). With `O=C1/C(=C/c2ccc3c(c2)OCO3)SC(=S)N1CCc1ccc(O)cc1` the growth was 67.8% (inactive). In the case of `COCCOc1cc2ncnc(N3CCN(c4cc(S(C)(=O)=O)c(C)cc4Cl)CC3)c2cc1OCCOC`, the growth is reported as 90.2% (inactive).
